Out of some 62,000 compounds screened, about 95 (0.2%) were called active. Rule as the data show it: active = inhibition above about 20% (passing the limit was not always enough); inactive = the rest. The list comes from a sample in which actives are over-represented; it also holds similar structures and randomly drawn compounds. Where a SMILES comes first, the peptide text is derived from it. [ ]: non-standard residue; d: D form. ξ: configuration not given here. ξV = CC(C)C(N)C(=O)O
Target: Coagulation factor XII (Homo sapiens) (UniProt P00748)
Assay: human factor XIIa inhibitors, primary screen, biochemical, pooled compound mixtures, fluorogenic substrate (AID 684);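 also: 0% = enzyme without compound and 100% = no enzyme blank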
Settings: purified FXIIa, at 5 µM, hits give high values

Sequence of Coagulation factor XII (Homo sapiens) (P00748 20-372 limits assumed): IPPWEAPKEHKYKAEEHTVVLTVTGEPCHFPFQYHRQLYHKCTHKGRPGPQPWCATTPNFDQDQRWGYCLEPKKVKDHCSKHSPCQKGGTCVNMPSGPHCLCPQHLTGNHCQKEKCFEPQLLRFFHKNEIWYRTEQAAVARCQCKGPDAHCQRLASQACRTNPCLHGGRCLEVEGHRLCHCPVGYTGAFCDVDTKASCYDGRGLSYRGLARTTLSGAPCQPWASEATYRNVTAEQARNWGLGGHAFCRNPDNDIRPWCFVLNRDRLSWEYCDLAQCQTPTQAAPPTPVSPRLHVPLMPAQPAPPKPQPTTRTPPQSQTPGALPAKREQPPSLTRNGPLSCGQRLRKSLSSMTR
Sequence of Coagulation factor XII (Homo sapiens) (P00748 373-615 limits assumed): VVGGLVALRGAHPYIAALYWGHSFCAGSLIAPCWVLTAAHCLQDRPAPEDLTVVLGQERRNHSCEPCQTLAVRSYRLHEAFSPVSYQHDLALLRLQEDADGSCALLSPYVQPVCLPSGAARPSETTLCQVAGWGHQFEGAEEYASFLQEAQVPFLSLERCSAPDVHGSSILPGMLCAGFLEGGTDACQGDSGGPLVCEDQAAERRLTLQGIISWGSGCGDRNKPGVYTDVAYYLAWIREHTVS

Compound	inhibition
CSc1ccc(NC(=O)N2CC(C)OC(C)C2)cc1 (configuration not stated)	7.45% (inactive)
CCC1CCCCN1CCNS(=O)(=O)c1ccc2c(c1)CCN2C(C)=O (configuration not stated)	-15.6% (inactive)
CCOC(=O)c1ccc(N2C(=O)CC(Sc3nc(O)c(CC)c(=O)[nH]3)C2=O)cc1 (configuration not stated)	-16.1% (inactive)
COc1ccc2c3c(c(=O)oc2c1OCC(=O)C(C)(C)C)CCCC3	12.2% (inactive)
Cc1ccc(S(=O)(=O)Nc2ccc3ncccc3c2)cc1	-13.2% (inactive)
Cn1nnc(NC(=O)CSc2ncn[nH]2)n1	4.66% (inactive)
CC1=C(C(N)=O)C(c2ccc3c(c2)OCO3)n2nc(-c3cccc(C)c3)nc2N1 (configuration not stated)	6.61% (inactive)
O=C(/C=N/O)Nc1ccccc1	1.18% (inactive)
CC(=O)NC(C(=O)NCC(N)=O)C(C)C (configuration not stated) (Ac-[ξV]-Gly-NH2)	1.26% (inactive)
CC(C)c1ccc(N2CC(C(=O)Nc3nccs3)CC2=O)cc1 (configuration not stated)	3.69% (inactive)
CCOC(=O)Cc1csc(NC(=O)C(C)(C)C)n1	3.6% (inactive)
CCCn1c(SCC(N)=O)nnc1C(C)C	-14.3% (inactive)
COC(=O)c1cccc(NC(=O)CSc2nc(C)cc(=O)[nH]2)c1	9.59% (inactive)
O=C(CCCn1c(=O)[nH]c2cc(Cl)ccc2c1=O)NCCN1CCN(c2ccccc2)CC1	6.45% (inactive)
CCCn1c(SCC(=O)N2CCc3ccccc32)nnc1-c1ccncc1	-0.835% (inactive)
COc1ccc(N2CCN(CCNC(=O)c3nnc(Cc4c(F)cccc4Cl)o3)CC2)cc1	10.3% (inactive)
COc1ccc(Cn2cccc(NC(=O)Nc3ccc(C#N)cc3)c2=O)cc1	10.3% (inactive)
COC(=O)c1oc2ccc(Br)cc2c1NC(C)=O	8.62% (inactive)
CC(=O)NS(=O)(=O)c1ccccc1	7.57% (inactive)
C=CCn1c(COc2ccccc2F)nnc1SCC(=O)N1CC(=O)Nc2ccccc21	1.16% (inactive)
O=C1C(=O)N(CCN2CCOCC2)C(c2ccccn2)/C1=C(/O)c1ccc(Cl)cc1 (configuration not stated)	5.72% (inactive)
COC(=O)C(C)N(C#N)c1nc(C)nc(C)n1 (configuration not stated)	9.14% (inactive)
O=C(CN1CCN(S(=O)(=O)/C=C/c2ccccc2)CC1)NC(=O)NCc1ccco1	-1.11% (inactive)
CCOc1ccc(NC(=O)N(CCC(C)C)C(C)c2ccco2)cc1 (configuration not stated)	29.7% (inactive)
Cc1ccc(Cn2ccc(NC(=O)C3C4CCC(C4)C3C(=O)O)n2)cc1 (configuration not stated)	-2.65% (inactive)
Cc1ccc(-n2ncc3c(=O)[nH]cnc32)c(C)c1	20.5% (active)

Compound	inhibition
c1csc(CN2CCN(Cc3cccs3)C2c2cccs2)c1	-13.3% (inactive)
COCCNC(=O)CSc1nc2c(n1-c1ccccc1)CCCC2	1.41% (inactive)
Cc1nn(-c2cc(Cl)ccc2N)c(=O)c2ccccc12	4.62% (inactive)
COCc1cc(C)nc(SCC(=O)Nc2cccc(C)c2)c1C#N	21.5% (active)
Nn1c(SCC(=O)NC(=O)NC2CCCC2)nnc1-c1ccccc1F	3.32% (inactive)
CC1(C)C2CCC1(C)C(OC(=O)CCn1ccnc1)C2 (configuration not stated)	3.17% (inactive)
CC1CCCCC1NC(=O)CSc1nnc(N)s1 (configuration not stated)	4.21% (inactive)
CCn1cc(C(=O)NCC2COc3ccccc3O2)c2cc(OC)c(OC)cc2c1=O (configuration not stated)	3.64% (inactive)
CCN1C(=O)/C(=C\N2CCN(c3ccccc3)CC2)SC1=S	4.83% (inactive)
Clc1cccc(Cl)c1Cn1nnc(-c2cccs2)n1	2.33% (inactive)
CS(=O)(=O)N(CC(=O)N1CCN(c2cccc(Cl)c2)CC1)c1ccccc1	1.3% (inactive)
COc1cc(OC)c(C(=O)Nc2ccc(N(C)C)cc2)cc1OC	6.85% (inactive)
COc1ccc2c(c1)C(C)=CC(C)(C)N2C(=O)CNCc1ccc2c(c1)OCO2	17% (inactive)
CC(=O)Nc1ccn(Cc2c(F)cccc2Cl)n1	1.78% (inactive)
C/C(=C\C(=O)c1ccccc1)Nc1cccc(O)c1	2.12% (inactive)
CCOC(=O)Cc1c(C)nc2c(C#N)c(C)nn2c1C	-16% (inactive)
Cc1cccc(C(=O)Nc2ccc(CC(=O)O)cc2)c1	3.19% (inactive)
CCC1=[N+]([O-])C(C)(/C(C)=N\O)N(O)C1(C)C (configuration not stated)	-9.09% (inactive)
CC1CCCC(NC(=O)CSc2nccn2C)C1C (configuration not stated)	4.17% (inactive)
Cc1cccc(CSc2nnc(Cn3c(=O)sc4ccccc43)n2C)c1	0.99% (inactive)
O=C(NCc1cccnc1)c1cn(-c2ccccc2)nc1-c1cccs1	5.99% (inactive)
O=C(CCS(=O)(=O)c1ccccc1)Nc1nc2c(s1)CCCC2	24.1% (inactive)
O=C(COc1ccccc1)N1CCc2ccccc2C1	9.32% (inactive)
COc1cccc(Nc2nnc(SCC(=O)N3CC(C)OC(C)C3)s2)c1 (configuration not stated)	-0.74% (inactive)
O=C(CN1CCOCC1)Nc1cc(Cl)ccc1Cl	17.8% (inactive)
CCCC1CC(C)(C(=O)Cn2[nH]c(=O)ccc2=O)OC1=O (configuration not stated)	-1.01% (inactive)

Compound	inhibition
Cn1c(=O)c2[nH]c(NCC3CCCO3)nc2n(-c2ccccc2)c1=O (configuration not stated)	-14.8% (inactive)
O=C(NCCCNCc1ccccc1)c1ccc(/C=N/O)nc1	1.86% (inactive)
CCOC(=O)C1CCN(C(=O)CC2C(=O)N(Cc3ccccc3)C(C)c3nc4ccccc4n32)CC1 (configuration not stated)	4.71% (inactive)
O=C1CC(Cc2ccccc2)C(=O)N1c1ccc(Cl)cn1 (configuration not stated)	-17.9% (inactive)
Cc1cc(=O)n2nc(N3CCCC3C(=O)NCCCN3CC(C)CC(C)C3)sc2n1 (configuration not stated)	-7.38% (inactive)
CCn1c(SCC(=O)Nc2ccc3c(c2)OCCO3)nc2c(c1=O)SC(C)C2 (configuration not stated)	11.3% (inactive)
CC(=O)Nc1ccc(S(=O)(=O)Nc2nc3n(n2)C(c2ccccc2)CC(=O)N3)cc1 (configuration not stated)	-18.2% (inactive)
CCCn1nnc2sc3c(c2c1=O)CCC(C)C3 (configuration not stated)	1.96% (inactive)
CCN1CCN(c2c(Cl)cccc2NC(=O)c2ccc(Br)o2)CC1	10.2% (inactive)
Cc1nc2ccc(NC(=O)N3CCC(c4ccccc4)C3)cc2nc1C (configuration not stated)	-16.9% (inactive)
COc1cccc(N(CC(=O)Nc2cccc(N(C)S(C)(=O)=O)c2)S(C)(=O)=O)c1	-3.08% (inactive)
c1c2c(cc3sc(N4CCCCC4)nc13)OCCO2	-2.49% (inactive)
O=C(Nc1c(Cl)cccc1Cl)C1CCC1	-1.33% (inactive)
Cc1ccc(CN2C(=O)CCC2C(=O)NCCCN2CCCCC2C)cc1 (configuration not stated)	5.07% (inactive)
COC(=O)C1=CN(C)C=C(C(=O)OC)C1c1ccc(Cl)cc1Cl	-3.3% (inactive)
CCOC(=O)N1CCN(C(=O)Cc2ccc(-n3c(=S)[nH]c4ccccc4c3=O)cc2)CC1	7.08% (inactive)
c1ccc(CCC2=NCCn3cccc32)cc1	6.93% (inactive)
N#CCCN1CCN(S(=O)(=O)c2ccc(S(=O)(=O)NC3CCCCC3)cc2)CC1	4.97% (inactive)
COc1ccc(S(=O)(=O)N2CCN(c3ncnc4c(-c5ccccc5)nsc34)CC2)cc1	4.31% (inactive)
COc1ccc(C(=O)c2oc3ccc(Br)cc3c2NC(C)=O)cc1	1.19% (inactive)
CCC(C(=O)Nc1ncccn1)(C(F)(F)F)C(F)(F)F	9.39% (inactive)
O=C1CN(C(=O)COC(=O)C2CC(=O)N(Cc3ccco3)C2)c2ccccc2N1 (configuration not stated)	-15.4% (inactive)
O=C1CC(N2CCN(C(c3ccccc3)c3ccccc3)CC2)C(=O)N1 (configuration not stated)	1.87% (inactive)
COCc1cc(C)nc(Nc2cc(C)ccc2C)c1C#N	1.73% (inactive)
N#Cc1ccc(OCCN2C(=O)NC3(CCSC3)C2=O)cc1 (configuration not stated)	18.5% (inactive)

— PubChem BioAssay AID684 (PCMD, 2007)
